Compound activity deposited in PubChem BioAssay by National Center for Advancing Translational Sciences (NCATS).
This excerpt belongs to a sample that is enriched for hits.
PI4K2A block: PI4K2A (human) kinase inhibition | purified PI4K2A, ADP-Glo luminescence, 1 h; active compounds read low | activity change, negative = inhibition, % at 76.9 µM | 420,000 compounds, 0.13% hits; in the data active means activity change below about -50%; inconclusive means mostly about -30% to -49%;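 further: -100% = wells without enzyme as full effect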
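Compounds are screened against recombinant PI4K2A using PI as substrate and ATP, the latter dispensed at 300 microM. Reactions run one hour at ambient temperature before ADP-Glo detection; full inhibition defined by wells lacking enzyme.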
PI5P4K alpha inh: blocks human PI5P4K alpha kinase activity; P48426; PI5P4Kalpha enzyme, ADP-Glo luminescence, 60 min; active compounds read low; max response, %; 330,000 compounds, 1.2% hits; AID 652105; active means max response of -50% or lower; inconclusive means between -30% and -50%; inactive means -30% or higher; further: value at the top dose of about 77 µM
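PI5P4Kalpha ADP-Glo assay; 5 microM ATP final; 60 min RT reaction; HEPES pH 7.4/EGTA/CHAPS, 5% DMSO; controls lacking substrate or enzyme; luminescent end-point.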
Pin1 inh: blocks the human prolyl isomerase Pin1 | Potency, µM (titrated, usually from 115 µM), without a hit: at the highest dose activity, negative = inhibition, hits mostly inhibitors | AID 504891 | 390,000 compounds, 0.009% hits | Q13526 | Pin1 FP peptide displacement, HiFluor488, 10 min; active means well fitted inhibition curve with a large enough effect in the polarisation, with a control signal flat, not every such curve was filed as active; inconclusive means small, poorly fitted or top-dose-only effect, or effect the other way, or a change in a side signal; inactive means no such curve, though single readings can be large or run the other way; the % refers to the polarisation; further: potency means the concentration at half of the fitted maximal effect
Target sequence (Q13526 whole entry, looked up): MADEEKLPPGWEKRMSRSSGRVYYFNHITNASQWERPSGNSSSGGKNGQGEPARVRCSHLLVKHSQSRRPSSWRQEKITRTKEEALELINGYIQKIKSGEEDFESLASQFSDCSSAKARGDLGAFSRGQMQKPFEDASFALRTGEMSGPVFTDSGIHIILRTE
Tb PFK inh: inhibitors of T. brucei phosphofructokinase | O15648 | T. brucei PFK, ADP-Glo luminescence | Potency, µM (highest dose often 57.5 µM), for the others: at the highest dose activity, negative = inhibition, actives largely listed as inhibitors | 330,000 compounds, 0.17% hits;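 further: potency means the concentration at half of the fitted maximal effect; 0% = uninhibited 1x PFK enzyme wells and -100% = no-enzyme wells; nearly all actives have a fitted effect of over 60% in size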
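In TEA buffer at pH 8.0 with 5 mM MgCl2, enzyme (1.25 nM) converted F6P (0.5 mM) and ATP (0.1 mM) for 45 min at room temperature. ADP product was read by luciferase luminescence.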
PGK inhibitor: inhibitors of T. brucei phosphoglycerate kinase; AID 602233; PGK/GAPDH coupled, Kinase-Glo luminescence, 60 min; Potency, µM (titrated, usually from 57.5 µM), inactives show at the top dose activity change, negative = inhibition, usual class: inhibitors; 380,000 compounds, 0.043% hits; further: potency means the concentration at half of the fitted maximal effect; nearly all actives have a fitted effect of over 60% in size
Target sequence (P07378 whole entry, looked up): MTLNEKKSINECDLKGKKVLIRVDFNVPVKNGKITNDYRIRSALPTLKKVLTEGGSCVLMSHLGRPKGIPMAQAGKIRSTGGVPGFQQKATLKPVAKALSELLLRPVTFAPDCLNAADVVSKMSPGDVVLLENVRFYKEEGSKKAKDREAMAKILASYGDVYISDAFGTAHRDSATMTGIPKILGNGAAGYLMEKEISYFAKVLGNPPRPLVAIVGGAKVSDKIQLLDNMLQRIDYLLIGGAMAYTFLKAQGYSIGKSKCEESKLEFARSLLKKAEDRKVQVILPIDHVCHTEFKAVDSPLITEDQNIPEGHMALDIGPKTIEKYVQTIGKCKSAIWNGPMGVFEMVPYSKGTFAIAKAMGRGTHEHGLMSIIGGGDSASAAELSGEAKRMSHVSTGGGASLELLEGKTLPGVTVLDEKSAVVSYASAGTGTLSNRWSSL
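Luminescent ATP detection (Kinase-Glo Plus) follows a 60-minute room-temperature incubation, with wells lacking PGK as controls. Buffer: 100 mM TEA (pH 7.6), 5 mM MgCl2, 0.01% Tween-20. Coupling enzyme GAPDH (100 nM final) supplies unstable 1,3-BPG in-well.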
Numbers without * were called inactive; i = inactive; ? = inconclusive; nt = no result shown. Unless noted, the call rests on the fitted dose curve; in most records, active means well fitted curve in the direction sought with a large enough effect; inconclusive means small, poorly fitted or top-dose-only effect, or another doubt; inactive means no such curve, though single readings can be large; an effect the other way counts as inactive or inconclusive. Unless noted, on the % scale 0 is the no-effect control and ±100 the full control effect.

SMILES	PI4K2A block	PI5P4K alpha inh	Pin1 inh	Tb PFK inh	PGK inhibitor
Cc1ccc(SCc2cc(=O)c3c(=O)n(-c4ccccc4)[nH]c3[nH]2)cc1	-10	-62*	?	-11%	0%
COc1ccc(CN(Cc2ccccc2)C(=O)c2ccc(OC)cc2O)cc1	nt	nt	-2%	nt	nt
Oc1ccc(CNc2ccccc2C(F)(F)F)c2cccnc12	-14	nt	1%	nt	nt
CC(C)N1Cc2ccc(Nc3nn4c(=O)c5ccccc5nc4s3)cc2C1	nt	nt	-1%	nt	nt
Nc1cc([N+](=O)[O-])ccc1Nc1ccc(O)cc1	-6	-57*	7%	-14%	-9%
CSc1nsc2nc(=O)c(/C=C3\C(C)=Nc4ccc(C)cc43)c(N)n12	6	-68*	?	9%	0%
Cc1nn2c(=S)[nH]nc2[nH]c1=O	-8	-53*	2%	?	-4%
Cc1cccc(N=C2NC(=O)/C(=C/C=C/c3ccco3)S2)c1C	-27	-80*	?	?	?
O=C(Nc1ccc(Cl)c(Cl)c1)C1CCCN1S(=O)(=O)c1cccc2cccnc12 (stereo not drawn)	-6	nt	nt	nt	nt
CS(=O)(=O)c1ccc(N)c(SSc2cc(S(C)(=O)=O)ccc2N)c1	-15	-81*	22%	?	-8%
Nc1cc(N)cc(-c2nc3ccccc3[nH]2)c1	1	-64*	13%	3%	i
Cc1cc2c(s1)c1cnn(Cc3ccc(C)c(F)c3)c(=O)c1n2C	nt	nt	21%	nt	nt
Cc1ccc(NS(=O)(=O)c2cc3c(cc2-c2cn[nH]c2)NC(=O)CO3)cc1C	nt	nt	-9%	nt	nt
COC(=O)[C@]12C[C@H](CC(=O)NCc3cccs3)C(=O)N(Cc3ccco3)C1=C[C@H](C(C)C)O[C@@H]2C1CC1	-1	nt	nt	nt	nt
CC(=O)c1ccc(O)c(C(N)=O)c1	1	nt	nt	nt	nt
CC(=O)Nc1ccc(S(=O)(=O)N2CCN(C(=O)C3COc4ccccc4O3)CC2)cc1 (stereo not drawn)	3	-5	-3%	-6%	-4%
Cc1ccc(C(=O)c2cc(O)c(O)c([N+](=O)[O-])c2)cc1	0	nt	nt	nt	nt
COc1cccc(-c2cc(NC=O)c3ncc(-c4ccc(OC)c(OC)c4)n3c2)c1	-1	-54*	nt	nt	nt
Cc1cc(C)c(C(=O)COC(=O)Cn2cnnn2)cc1C	3	nt	12%	-8%	-4%
O=C(/C=C/c1ccco1)N1CCC(Cc2ccccc2)CC1	-5	-57*	?	-5%	-10%
O=C(NN=C/C=C/c1ccco1)c1cc(-c2ccc(Cl)cc2)n[nH]1	-12	nt	nt	nt	nt
Cc1ccc(NC(=O)CN2C(=O)S/C(=C/c3ccc(O)c([N+](=O)[O-])c3)C2=O)cc1C	-3	-58*	nt	?	?
O=c1[nH]c(/C=C/c2cccc([N+](=O)[O-])c2)c([N+](=O)[O-])c(=O)[nH]1	-12	-67*	-9%	-5%	-3%
Fc1ccc(-c2cn3ccccc3n2)cc1	-12	3	0%	-4%	-5%
COc1ccc(-n2c(-c3ccc(Cl)cc3Cl)n[nH]c2=S)c(OC)c1	1	-64*	-11%	0%	-5%
SMILES	PI4K2A block	PI5P4K alpha inh	Pin1 inh	Tb PFK inh	PGK inhibitor
O=C(O)c1ccc(Oc2nc3ccccc3s2)cc1	-61*	0	3%	nt	-15%
N#Cc1nc(Nc2cc(Cl)cc(Cl)c2)nc(NC2CCCC2)n1	nt	nt	8%	nt	nt
Cc1ccc(O)c(N=Cc2cc(Cc3ccccc3)cc([N+](=O)[O-])c2O)c1	?	-64*	?	-9%	-17%
Cc1c(N)cccc1C(F)(F)F	2	nt	nt	nt	nt
CCN(CC)S(=O)(=O)c1cc(NC(=O)Cn2ncc(Cl)c(Cl)c2=O)ccc1C	-11	-83*	?	2%	-8%
O=[N+]([O-])c1ccc(C[n+]2cccc3ccc4cccnc4c32)cc1	3	-58*	-5%	-8%	1%
CN(C)c1ccc(-c2nc3ncc(Cl)cc3[nH]2)cc1	-3	nt	nt	nt	nt
NC(=O)C1CCN(c2nc(-c3ccc4c(c3)OCCCO4)cs2)CC1	-6	nt	-9%	nt	nt
CN(C)c1ccc(/C=C/c2ccc3c4ccccc4ccc3[n+]2-c2ccccc2)cc1	-54*	-87*	43%	-11%	?
COC(=O)[C@]12C[C@H](CC(=O)N3CCN(C(=O)C4CC4)CC3)C(=O)N(CCc3ccc(OC)c(OC)c3)C1=C[C@H](C1CCCC1)O[C@@H]2C	-5	nt	nt	nt	nt
NNC(=O)c1cc2ccccc2cc1O	2	-52*	?	10%	-9%
CCOC(=O)C1(C)CCCN1C(=O)c1ccc(OC)c(F)c1 (stereo not drawn)	0	-2	nt	nt	nt
COc1ccc(C2c3c(ncn(CCc4ccccc4)c3=N)Oc3ccc4ccccc4c32)cc1OC (stereo not drawn)	nt	nt	3%	nt	nt
O=c1c2ccc(F)cc2sn1-c1ccccc1	-8	-108*	nt	nt	-8%
COc1ccc(CN2CC(=O)N(c3ccc(C)c(C)c3)C2=S)cc1OC	-3	-87*	-34%	0%	-19%
CCC(=O)NC1=C(Cl)C(=O)C(NC(=O)CC)=C(Cl)C1=O	?	-81*	-1%	?	i
Cc1ccc(C(=O)O)cc1-c1ccc(/C=C2\SC(=O)N(CC(=O)Nc3ccccc3)C2=O)o1	0	-56*	?	0%	-16%
NC(=S)N/N=C/c1ccc(-c2cc(Cl)cc(Cl)c2)o1	-1	?	19%	nt	-7%
COc1ccc(C=C2C(=O)c3ccccc3C2=O)cc1O	?	-60*	2%	1%	?
O=C(N/N=C/c1coc2ccccc2c1=O)c1ccncc1	1	-16	0%	-1%	-2%
O=C(COC(=O)c1c2c(nc3ccccc13)/C(=C/c1ccco1)CC2)NC1CCCC1	?	-71*	?	-21%	-16%
NC(=O)c1c(NC(=O)c2ccc([N+](=O)[O-])o2)sc2c1CCCC2	-5	-10	-4%	-3%	-1%
CCN(CC)CCNc1ncnc2c1[nH]c1ccc(OC)cc12	nt	nt	nt	2%	nt
CC(C)CC1NC(=S)N(C2CCCCC2)C1=O (stereo not drawn)	-2	-59*	-4%	0%	i
COc1cccc(C=C2SC(=S)NC2=O)c1	0	-60*	-8%	nt	i
